The panel holds about 83,000 compounds, 20% with a hit somewhere; the sample as a whole holds those more often.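 A percent growth of 40 corresponds to 60% growth inhibition; 0 means no net growth; -100 means all cells died. Active threshold: below 10.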 A number with no mark means an inactive call.
These compounds were tested on OVCAR-5 ovarian (assay: NCI-60 one-dose screen, 48 h (100 = growth as untreated, 0 = no growth, -100 = all killed)). Conditions: 10 µM unless noted.

| Compound | growth [%] |
| --- | --- |
| COc1ccc(-c2c(N)n[nH]c2-c2cc3c(c(OC)c2OC)OCO3)cc1 | 85.5 |
| COc1cc(-c2nn(-c3cccc(NC(=O)c4cccc(C(F)(F)F)c4)c3)cc2-c2ccncc2)ccc1Cl | 49.3 |
| Clc1ccc(-c2nc3ccccc3s2)cc1Cl | 103 |
| Fc1ccc(CNCCNc2ncnc3c2cnn3-c2ccccc2)cc1 | 98.6 |
| COc1ccc(-n2c(=O)sc3c(Cl)nc(C)nc32)c(OC)c1 | 92 |
| O=C(O)c1nc(-c2ccccc2)oc1N1CCOCC1 | 93.2 |
| Cn1c(=O)c2[nH]c(C3CC=CCC3)nc2n(C)c1=O (stereo not given) | 94.7 |
| COc1ccc(C2C=C(c3ccc(N)cc3)N=C3SC=CN32)cc1OC (stereo not given) | 108 |
| O=S(=O)(NCCNc1nccc(-c2c(-c3ccc(O)cc3)nc3sccn23)n1)c1cccc2ccccc12 | 114 |
| O=S(=O)(NCCNc1nccc(-c2c(-c3ccc(F)cc3)nc3sccn23)n1)c1ccc(F)cc1 | 102 |
| COc1ccc(/C=C2\CN(Cc3cn(CCNc4ccnc5cc(Cl)ccc45)nn3)C/C(=C\c3ccc(OC)c(OC)c3)C2=O)cc1OC | 18.1 |
| Cc1ccc(S(=O)(=O)c2nc(-c3ccccc3)oc2S(C)(=O)=O)cc1 | 66 |
| COc1ccc(C2=Nn3c(nnc3-n3nc(C)cc3C)SC2)cc1 | 48.7 |
| O=C(O)/C=C/C(=O)c1ccc(Cl)cc1 | 115 |
| Cc1ccc(S(=O)(=O)NCCNc2nccc(-c3c(-c4ccc(O)cc4)nc4sccn34)n2)cc1 | 135 |
